# Measurements as given in the supplement of paper PMC4466140.
# Tests used:
# Test in all cases: SPOT peptide array binding signal intensity (averaged, normalized) (arbitrary units (background-subtracted, floor 0; scale differs between SH3 domains)); higher = stronger binding of the SH3 domain to the peptide
# AgAbp1 = molecular target: AgAbp1
# In short: (§1)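 Cellulose membranes carried synthetic 15-mer peptides with cysteines swapped for serines. These were incubated overnight at 4°C with 10 μg/ml of GST-fused SH3 domains from four yeast species in TBS-based blocking buffer. Binding signal, detected with anti-GST antibody and quantified in Genespotter, is the normalized, background-subtracted spot intensity averaged over replicates, in arbitrary units specific to each domain.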
# AgBbc1 = molecular target: AgBbc1
# In short: as §1
# AgBem1-D1 = molecular target: AgBem1-D1
# In short: as §1
# AgBzz1-D1 = molecular target: AgBzz1-D1
# In short: as §1
# AgBzz1-D2 = molecular target: AgBzz1-D2
# In short: as §1
# AgCyk3 = molecular target: AgCyk3
# In short: as §1
# AgFus1 = molecular target: AgFus1
# In short: as §1
# AgHof1 = molecular target: AgHof1
# In short: as §1
# AgHse1 = molecular target: AgHse1
# In short: as §1
# AgLsb1 = molecular target: AgLsb1
# In short: as §1
# AgLsb4 = molecular target: AgLsb4
# In short: as §1
# AgMyo5 = molecular target: AgMyo5
# In short: as §1
# AgNbp2 = molecular target: AgNbp2
# In short: as §1
# AgRvs167 = molecular target: AgRvs167
# In short: as §1
# AgSho1 = molecular target: AgSho1
# In short: as §1
# AgSla1-D1-D2 = molecular target: AgSla1-D1-D2
# In short: as §1
# AgSla1-D3 = molecular target: AgSla1-D3
# In short: as §1
# CaAbp1-D1 = molecular target: CaAbp1-D1
# In short: as §1
# CaAbp1-D2 = molecular target: CaAbp1-D2
# In short: as §1
# CaBbc1 = molecular target: CaBbc1
# In short: as §1
# CaBem1-D1 = molecular target: CaBem1-D1
# In short: as §1
# CaBzz1-D1 = molecular target: CaBzz1-D1
# In short: as §1
# CaBzz1-D2 = molecular target: CaBzz1-D2
# In short: as §1
# CaCyk3 = molecular target: CaCyk3
# In short: as §1
# CaFus1 = molecular target: CaFus1
# In short: as §1
# CaHof1 = molecular target: CaHof1
# In short: as §1
# CaHse1 = molecular target: CaHse1
# In short: as §1
# CaLsb1 = molecular target: CaLsb1
# In short: as §1
# CaLsb4 = molecular target: CaLsb4
# In short: as §1
# CaMyo5 = molecular target: CaMyo5
# In short: as §1
# CaNbp2 = molecular target: CaNbp2
# In short: as §1
# CaRvs167 = molecular target: CaRvs167
# In short: as §1
# CaRvs167-3 = molecular target: CaRvs167-3
# In short: as §1
# CaSho1 = molecular target: CaSho1
# In short: as §1
# CaSla1-D1-D2 = molecular target: CaSla1-D1-D2
# In short: as §1
# CaSla1-D3 = molecular target: CaSla1-D3
# In short: as §1
# ScAbp1 = molecular target: ScAbp1
# In short: as §1
# ScBbc1 = molecular target: ScBbc1
# In short: as §1
# ScBem1-D1 = molecular target: ScBem1-D1
# In short: as §1
# ScBzz1-D1 = molecular target: ScBzz1-D1
# In short: as §1
# ScBzz1-D2 = molecular target: ScBzz1-D2
# In short: as §1
# ScCyk3 = molecular target: ScCyk3
# In short: as §1
# ScFus1 = molecular target: ScFus1
# In short: as §1
# ScHof1 = molecular target: ScHof1
# In short: as §1
# ScHse1 = molecular target: ScHse1
# In short: as §1
# ScLsb1 = molecular target: ScLsb1
# In short: as §1
# ScLsb2 = molecular target: ScLsb2
# In short: as §1
# ScLsb3 = molecular target: ScLsb3
# In short: as §1
# ScLsb4 = molecular target: ScLsb4
# In short: as §1
# ScMyo3 = molecular target: ScMyo3
# In short: as §1
# ScMyo5 = molecular target: ScMyo5
# In short: as §1
# ScNbp2 = molecular target: ScNbp2
# In short: as §1
# ScPex13 = molecular target: ScPex13
# In short: as §1
# ScRvs167 = molecular target: ScRvs167
# In short: as §1
# ScSho1 = molecular target: ScSho1
# In short: as §1
# ScSla1-D1-D2 = molecular target: ScSla1-D1-D2
# In short: as §1
# ScSla1-D3 = molecular target: ScSla1-D3
# In short: as §1
# SpAbp1-D1 = molecular target: SpAbp1-D1
# In short: as §1
# SpBbc1 = molecular target: SpBbc1
# In short: as §1
# SpBzz1-D1 = molecular target: SpBzz1-D1
# In short: as §1
# SpBzz1-D2 = molecular target: SpBzz1-D2
# In short: as §1
# SpCyk3 = molecular target: SpCyk3
# In short: as §1
# SpHof1 = molecular target: SpHof1
# In short: as §1
# SpHof1-2 = molecular target: SpHof1-2
# In short: as §1
# SpHof1-3 = molecular target: SpHof1-3
# In short: as §1
# SpHse1 = molecular target: SpHse1
# In short: as §1
# SpLsb1 = molecular target: SpLsb1
# In short: as §1
# SpLsb4 = molecular target: SpLsb4
# In short: as §1
# SpMyo1 = molecular target: SpMyo1
# In short: as §1
# SpNbp2 = molecular target: SpNbp2
# In short: as §1
# SpPex13 = molecular target: SpPex13
# In short: as §1
# SpRvs167 = molecular target: SpRvs167
# In short: as §1
# SpSla1-D1-D2 = molecular target: SpSla1-D1-D2
# In short: as §1
# SpSla1-D3 = molecular target: SpSla1-D3
# In short: as §1
binder,measurement,setting,value
TPRLSLPRLPNKHHW,SPOT peptide array binding signal intensity,AgAbp1,88
same,SPOT peptide array binding signal intensity,AgBbc1,1.5
same,SPOT peptide array binding signal intensity,AgBem1-D1,≤ 0
same,SPOT peptide array binding signal intensity,AgBzz1-D1,12.5
same,SPOT peptide array binding signal intensity,AgBzz1-D2,23.5
same,SPOT peptide array binding signal intensity,AgCyk3,≤ 0
same,SPOT peptide array binding signal intensity,AgFus1,15.5
same,SPOT peptide array binding signal intensity,AgHof1,685
same,SPOT peptide array binding signal intensity,AgHse1,271
same,SPOT peptide array binding signal intensity,AgLsb1,1
same,SPOT peptide array binding signal intensity,AgLsb4,33.5
same,SPOT peptide array binding signal intensity,AgMyo5,≤ 0
same,SPOT peptide array binding signal intensity,AgNbp2,26
same,SPOT peptide array binding signal intensity,AgRvs167,2.67
same,SPOT peptide array binding signal intensity,AgSho1,274
same,SPOT peptide array binding signal intensity,AgSla1-D1-D2,7
same,SPOT peptide array binding signal intensity,AgSla1-D3,≤ 0
same,SPOT peptide array binding signal intensity,CaAbp1-D1,314
same,SPOT peptide array binding signal intensity,CaAbp1-D2,675
same,SPOT peptide array binding signal intensity,CaBbc1,30.2
same,SPOT peptide array binding signal intensity,CaBem1-D1,≤ 0
same,SPOT peptide array binding signal intensity,CaBzz1-D1,≤ 0
same,SPOT peptide array binding signal intensity,CaBzz1-D2,34.5
same,SPOT peptide array binding signal intensity,CaCyk3,≤ 0
same,SPOT peptide array binding signal intensity,CaFus1,50.5
same,SPOT peptide array binding signal intensity,CaHof1,1
same,SPOT peptide array binding signal intensity,CaHse1,73
same,SPOT peptide array binding signal intensity,CaLsb1,≤ 0
same,SPOT peptide array binding signal intensity,CaLsb4,70
same,SPOT peptide array binding signal intensity,CaMyo5,≤ 0
same,SPOT peptide array binding signal intensity,CaNbp2,116
same,SPOT peptide array binding signal intensity,CaRvs167,2.83
same,SPOT peptide array binding signal intensity,CaRvs167-3,4.75
same,SPOT peptide array binding signal intensity,CaSho1,89
same,SPOT peptide array binding signal intensity,CaSla1-D1-D2,256
same,SPOT peptide array binding signal intensity,CaSla1-D3,1.5
same,SPOT peptide array binding signal intensity,ScAbp1,0.5
same,SPOT peptide array binding signal intensity,ScBbc1,≤ 0
same,SPOT peptide array binding signal intensity,ScBem1-D1,2
same,SPOT peptide array binding signal intensity,ScBzz1-D1,≤ 0
same,SPOT peptide array binding signal intensity,ScBzz1-D2,16.5
same,SPOT peptide array binding signal intensity,ScCyk3,6
same,SPOT peptide array binding signal intensity,ScFus1,0.5
same,SPOT peptide array binding signal intensity,ScHof1,238
same,SPOT peptide array binding signal intensity,ScHse1,216
same,SPOT peptide array binding signal intensity,ScLsb1,8
same,SPOT peptide array binding signal intensity,ScLsb2,≤ 0
same,SPOT peptide array binding signal intensity,ScLsb3,1330
same,SPOT peptide array binding signal intensity,ScLsb4,5
same,SPOT peptide array binding signal intensity,ScMyo3,≤ 0
same,SPOT peptide array binding signal intensity,ScMyo5,≤ 0
same,SPOT peptide array binding signal intensity,ScNbp2,62
same,SPOT peptide array binding signal intensity,ScPex13,224
same,SPOT peptide array binding signal intensity,ScRvs167,3.33
same,SPOT peptide array binding signal intensity,ScSho1,764
same,SPOT peptide array binding signal intensity,ScSla1-D1-D2,13.5
same,SPOT peptide array binding signal intensity,ScSla1-D3,1.75
same,SPOT peptide array binding signal intensity,SpAbp1-D1,386
same,SPOT peptide array binding signal intensity,SpBbc1,≤ 0
same,SPOT peptide array binding signal intensity,SpBzz1-D1,403
same,SPOT peptide array binding signal intensity,SpBzz1-D2,0.75
same,SPOT peptide array binding signal intensity,SpCyk3,2
same,SPOT peptide array binding signal intensity,SpHof1,35
same,SPOT peptide array binding signal intensity,SpHof1-2,293
same,SPOT peptide array binding signal intensity,SpHof1-3,136
same,SPOT peptide array binding signal intensity,SpHse1,416
same,SPOT peptide array binding signal intensity,SpLsb1,≤ 0
same,SPOT peptide array binding signal intensity,SpLsb4,357
same,SPOT peptide array binding signal intensity,SpMyo1,5.5
same,SPOT peptide array binding signal intensity,SpNbp2,61
same,SPOT peptide array binding signal intensity,SpPex13,5
same,SPOT peptide array binding signal intensity,SpRvs167,302
same,SPOT peptide array binding signal intensity,SpSla1-D1-D2,7
same,SPOT peptide array binding signal intensity,SpSla1-D3,≤ 0
